Screening data: PubChem BioAssay, Sanford-Burnham Center for Chemical Genomics
Sampled rows, rich in hits. Any-hit rate of the full collection: about 28%.
Mac1 fbg enh – enhancers of CD11b/CD18 adhesion to fibrinogen, primary screen, K562 cells, luminescence | Integrin beta-2 (Homo sapiens) + Integrin alpha-M (Homo sapiens), P05107+P11215 | ATPlite luminescence | activation, % at 10 µM | hit rate 0.07% among 93,000;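 active means 10 µM primary screen giving 50% or more activity, confirmed by 40% or more on retest at that dose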
Target sequence (P05107 whole entry, looked up, other chains not shown): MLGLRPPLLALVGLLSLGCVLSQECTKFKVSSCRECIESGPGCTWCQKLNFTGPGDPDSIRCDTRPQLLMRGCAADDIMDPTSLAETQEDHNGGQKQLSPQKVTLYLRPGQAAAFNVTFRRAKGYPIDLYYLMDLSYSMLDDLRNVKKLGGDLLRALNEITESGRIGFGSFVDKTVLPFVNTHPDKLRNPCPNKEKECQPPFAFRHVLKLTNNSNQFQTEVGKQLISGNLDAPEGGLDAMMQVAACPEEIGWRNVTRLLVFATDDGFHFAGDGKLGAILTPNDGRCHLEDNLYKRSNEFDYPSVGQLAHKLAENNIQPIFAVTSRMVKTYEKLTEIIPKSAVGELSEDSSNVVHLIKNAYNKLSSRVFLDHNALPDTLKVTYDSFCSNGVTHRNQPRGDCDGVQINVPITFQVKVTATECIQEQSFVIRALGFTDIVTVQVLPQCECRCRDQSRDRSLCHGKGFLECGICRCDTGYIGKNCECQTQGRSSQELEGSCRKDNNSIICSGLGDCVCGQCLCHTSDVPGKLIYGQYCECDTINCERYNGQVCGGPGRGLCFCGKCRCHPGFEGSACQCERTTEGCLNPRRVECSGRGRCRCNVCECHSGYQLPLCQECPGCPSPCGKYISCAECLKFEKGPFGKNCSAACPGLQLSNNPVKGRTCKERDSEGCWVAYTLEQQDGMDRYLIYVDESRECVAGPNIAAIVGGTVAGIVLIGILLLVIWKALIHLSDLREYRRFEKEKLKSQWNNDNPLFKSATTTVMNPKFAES
CYP2C19 act – human CYP2C19 activators, primary screen, biochemical, luminescence | Cytochrome P450 2C19 (Homo sapiens), P33261 | recombinant CYP2C19, luciferin-H EGE luminescence; active compounds read high; 0 = fully inhibited enzyme, 1 = untreated enzyme | activation factor at 5 µM | 96,000 tested, under 10 active;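 active means activation factor of at least 2 at 5 µM in the primary screen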
CD11b adhes inh – inhibitors of CD11b/CD18 adhesion to fibrinogen, primary screen, K562 cells, luminescence. Integrin beta-2 (Homo sapiens) + Integrin alpha-M (Homo sapiens), P05107+P11215. ATPlite luminescence; Mn2+ added to activate the integrin. inhibition, % at 10 µM. hit rate 0.54% among 93,000;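 active means primary inhibition of 50% or more at 10 µM, then 40% or more on retest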
CYP2C9 act – human CYP2C9 activators, primary screen, biochemical, luminescence. Cytochrome P450 2C9 (Homo sapiens), P11712. recombinant CYP2C9, luciferin-H conversion; active compounds read high; factor 1 = untreated enzyme, 0 = blocked. activation factor at 5 µM. hit rate 1.4% among 96,000. AID 1024, 2008;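 active means activation factor of 2 or more for CYP2C9 at a 5 µM dose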
CYP2C19 inh – blockers of cytochrome P450 2C19 activity – biochemical, luminescence, ADME assay, primary screen | inhibition, % at 5 µM | AID 778, 2007 | hit rate 21% among 96,000 | CYP2C19 Supersomes, luciferin-H EGE luminescence, 30 min | P33261;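 active means CYP2C19 inhibition above a set limit at 5 µM in the primary screen, cut at about 50% in these data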
CYP2C9 inh – blockers of cytochrome P450 2C9 activity – biochemical, luminescence, ADME assay, primary screen; hit rate 20% among 96,000; P11712; inhibition, % at 5 µM; CYP2C9 Supersomes, luciferin-H conversion;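 active means blocking of liver enzyme CYP2C9 beyond about 50% at 5 µM, limit read from the data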
Hits are given with their value; – = inactive; · = not tested or not shown.

SMILES | Mac1 fbg enh | CYP2C19 act | CD11b adhes inh | CYP2C9 act | CYP2C19 inh | CYP2C9 inh
COc1ccc(N2CCN(C(CNC(=O)Oc3ccccc3)c3cccnc3)CC2)cc1 (stereo unspecified) | – | – | – | – | – | –
C=CCn1c(O)c(C(CC)=Nc2cc(OC)ccc2OC)c(=O)[nH]c1=O | – | – | – | – | 79 | 90
O=C(O)Cn1cc(C(=O)c2ccccc2)c2ccccc21 | – | – | – | – | – | –
Cc1ccc(C)c(NC(=O)CSc2nnc([C@@H](N)Cc3c[nH]c4ccccc34)o2)c1 | – | – | – | – | – | –
COc1cc(OC)c(OC)cc1CNCCc1ccc(OC)c(OC)c1 | – | – | – | – | – | –
CCC(C)C1(CC)C(=O)NC(=O)N=C1N (stereo unspecified) | – | · | – | · | · | ·
CN(Cc1ccccc1)Cc1ccccc1OC(=O)N(C)C | – | – | – | – | 54 | –
CCN(CCNc1ccc([N+](=O)[O-])c2cccnc12)S(=O)(=O)c1ccccc1 | – | · | – | · | · | ·
Cc1cc(C(=O)N2CCC3(CC2)OCCO3)cs1 | – | – | – | – | 74 | –
Cc1cc(C)n2nc(SC(C)C(=O)N3CCC4(CC3)OCCO4)nc2n1 (stereo unspecified) | – | – | – | – | – | –
CC(=O)c1c(C)[nH]c(C(=O)N2CCC3(CC2)OCCO3)c1C | – | – | – | – | 54 | –
C=CCn1c(O)c(C(C)=NCc2cc(OC)cc(OC)c2)c(=O)[nH]c1=O | – | – | – | – | 83 | 85
O=C(NCC(c1cccnc1)N1CCN(c2ccccc2F)CC1)Oc1ccccc1 (stereo unspecified) | – | – | – | – | 78 | 85
CN=C(SCc1cc2c(cc1Cl)OCO2)c1c(O)n(C)c(=O)n(C)c1=O | – | – | – | – | – | –
Cc1cccc(C)c1NC(=O)c1cccn(Cc2ccc3c(c2)OC(F)(F)O3)c1=O | – | – | – | – | 68 | –
O=C(c1ccco1)c1cn(Cc2ccccc2Cl)c2ccccc12 | – | – | – | – | – | 89
CN(CCCCC(=O)/C=N/O)Cc1ccccc1 (tested in a mixture with another compound) | – | – | – | – | – | –
CCOC(=O)C1=C(C)N(C)C2(C)CC1c1ccccc1O2 (stereo unspecified) | – | – | – | – | – | –
O=C(Nc1cccc(C(F)(F)F)c1)c1cccn(Cc2ccc3c(c2)OC(F)(F)O3)c1=O | · | – | · | – | – | 65
CCC(CO)Nc1ccc([N+](=O)[O-])c2cccnc12 (stereo unspecified) | – | – | – | – | 58 | –
O=P1(Nc2cccnc2)COc2ccccc2OC1 | – | – | – | – | – | –
CC1CCC(C(C)C)C(OP(N)(=O)c2ccccc2)C1 (stereo unspecified) | – | – | – | – | 83 | 65
CCN(CCNc1ccc([N+](=O)[O-])c2cccnc12)S(=O)(=O)c1ccc(Cl)cc1 | – | – | – | – | 61 | 51
COc1ccc(CCN(C)Cc2ccncc2)cc1OC | – | – | – | – | 82 | 67
COc1ccc(C2SCC(=O)Nc3c2c(=O)[nH]n3C2CCCCC2)cc1 (stereo unspecified) | – | – | – | – | – | –
SMILES | Mac1 fbg enh | CYP2C19 act | CD11b adhes inh | CYP2C9 act | CYP2C19 inh | CYP2C9 inh
CN(C)c1ccc(P(=S)(N(C)C)N(C)C)cc1 | – | – | – | – | 95 | –
O=C(COc1ccccc1)c1cn(Cc2ccccc2)c2ccccc12 | – | · | – | · | · | ·
O=C(Nc1ccc(C(F)(F)F)cc1)c1cccn(Cc2ccc3c(c2)OC(F)(F)O3)c1=O | · | – | · | – | – | –
Clc1cccc(C2NCCc3[nH]cnc32)c1 (stereo unspecified) | · | – | · | – | – | –
O=c1[nH]c(=O)n(-c2cccc3ccccc23)c(O)c1/C=N/N1CCCCC1c1cccnc1 (stereo unspecified) | – | · | – | · | · | ·
O=C(c1cc(Br)ccc1Cl)N1CCC2(CC1)OCCO2 | – | – | – | – | 98 | 54
O=C1NC(=O)N(c2ccc3c(c2)OCO3)C(=O)/C1=C\c1ccc(N2CCCCC2)o1 | – | · | – | · | · | ·
N#Cc1ccccc1Cn1cc(C(=O)C2CC2)c2ccccc21 | – | – | – | – | – | –
C=CCn1c(O)c(C(C)=NCc2cccnc2)c(=O)[nH]c1=O | · | – | · | – | 68 | –
COc1ccc(CCNCc2ccncc2)cc1OC | – | – | – | – | 66 | 52
CC(Oc1ccc(-c2ccccc2)cc1)C(=O)O (stereo unspecified) | – | – | – | – | – | –
O=C(CSC1c2ccccc2-c2ccccc21)N/N=C/c1ccccc1O | – | – | – | – | 59 | 53
COC(=O)c1ccc(N2C(=O)CC(N3CCC(n4c(=O)[nH]c5ccccc54)CC3)C2=O)cc1 (stereo unspecified) | – | – | – | – | 60 | –
C=CCn1c(O)c(C(C)=NCCc2ccccc2)c(=O)[nH]c1=O | – | – | – | – | – | –
CCOP(=S)(OCC)c1ccc(N(C)C)cc1 | – | – | – | – | – | –
CC(C)Oc1cccc(NC(=O)c2cccn(Cc3ccc4c(c3)OC(F)(F)O4)c2=O)c1 | – | – | – | – | – | 84
O=C(c1cc(-c2ccccc2)nc2ccccc12)N1CCC2(CC1)OCCO2 | · | – | · | – | 57 | –
c1ccc(C2=NP(N3CCOCC3)(N3CCOCC3)=NC(N3CCOCC3)=N2)cc1 | – | – | – | – | – | –
CCOCC(=O)NC1CCSC1=O (stereo unspecified) | – | – | – | – | – | –
CCN(CC)P(=O)(NC(=O)C(Cl)(Cl)Cl)N(CC)CC.[Cl-].[Cl-].[Cl-].[Nd+3] | – | – | – | – | – | 90
CC(C)Oc1ccc(Cc2c(O)[nH]c(=O)[nH]c2=O)cc1 | – | – | – | – | – | –
CN1C(=O)C(=Cc2ccc(N3CCCCCC3)o2)C(=O)N(C)C1=S | · | – | · | – | 59 | –
CN(CCc1ccccc1)Cc1ccccc1[N+](=O)[O-] | – | – | – | – | 91 | 76
Cc1cc(C)n2nc(C)[n+](C)c2n1 | – | – | – | – | – | –
O=C(c1ccc2c(c1)OCO2)N1CCC2(CC1)OCCO2 | – | – | – | – | 88 | –
O=C(c1ccco1)c1cn(Cc2ccccc2)c2ccccc12 | – | – | – | – | 93 | 93
C=CCn1c(O)c(C(C)=NCCO)c(=O)[nH]c1=O | – | – | – | – | – | –
